# In PubChem BioAssay AID1626 (SRMLSC, 2009):
# Out of some 220,000 compounds screened, about 2,000 (0.91%) were called active. Inconclusive results (about 2%) are left out. Only a sample is shown. Entries with a potency or affinity are not part of this list. Values without a mark were called inactive. Cut-off read from the data, not from the text of the source: inconclusive = inhibition above about 80% without an active follow-up result; inactive = below that; test concentration not stated here.
# Assay: M. tuberculosis H37Rv growth inhibitors, H37Rv strain (AID 1626);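 note: bacteria incubated seven days before Alamar blue readout; 0% = bacteria only wells and 100% = bacteria with antibiotic wells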
# Details: hits give high values, concentration not given here
row,Structure (SMILES),inhibition
1,CCC(=O)c1ccc(O)cc1,14.2%
2,CCCCCCCC(=O)N/N=C(\C)c1ccc(O)cc1O,11.6%
3,CCCCC(=O)c1ccc(O)cc1O,77%
4,O=C(CCO)c1ccc(O)cc1,12.1%
5,O=C(NCc1ccc(Cl)cc1)c1noc2c1CCCCC2,4.19%
6,COc1ccc(NC2=CC(=O)CC(c3ccccc3)C2)cc1 (configuration not stated),-3.06%
7,O=C(O)CC(CC(=O)Nc1ccc(F)c(Cl)c1)c1ccc(Cl)cc1Cl (configuration not stated),-8.97%
8,NNC(=O)C(Cc1ccccc1)NC(=O)OCc1ccccc1 (configuration not stated),3.92%
9,O=C(Nc1ccc(Cl)c(Cl)c1)c1ccc(Cl)c(Cl)c1,2.4%
10,Clc1ccc(C2=NCCN2)cc1,4.97%
11,CCCN1C(=O)c2cc(C(=O)NCc3cccs3)ccc2C1O (configuration not stated),-13.3%
12,O=C(Nc1ccc(F)c(Cl)c1)C1CC(=O)n2c(nc3ccccc32)N1 (configuration not stated),-5.64%
13,Cc1ccc(/C=N/N2CCN(c3ccccc3)CC2)cc1,-2.14%
14,O=c1c(O)c(-c2cccs2)oc2ccccc12,-4%
15,O=c1cc(-c2cccs2)oc2ccc(Cl)cc12,-2.31%
16,Cc1cc(C(=O)NNS(=O)(=O)c2cccc(Cl)c2)nn1C(C)(C)C,2.6%
17,CC(C)(C)NC(=O)Cn1c(Cl)nc2ccccc21,-2.82%
18,Cc1ccc(OCc2csc(N)n2)cc1,2.65%
19,Nc1nc(-c2ccc3ccccc3c2)cs1,67.7%
20,COc1ccc(-c2csc(N)n2)cc1,84.2%
21,Nc1nc(-c2ccc(-c3ccccc3)cc2)cs1,-0.75%
22,Nc1nc(-c2ccccc2)cs1,56.7%
23,Fc1cccc(-c2csc(-c3ccno3)n2)c1,0.3%
24,COc1ccc(OCc2csc(N)n2)cc1,-2.49%
25,CC(=O)Nc1cccc(-c2csc(N)n2)c1,1.85%

row,Structure (SMILES),inhibition
1,CCCCOc1ccc(NC(=O)C(=O)NCCC2=CCCCC2)cc1,-6%
2,Cc1ccc(NC2=NC3(CCCC3)N=C(N)N2)c(C)c1,-0.52%
3,CCC1CCCCN1C(=O)CSc1nnc(CNC(=O)COc2ccc(Cl)cc2)o1 (configuration not stated),0.62%
4,CC(=O)Nc1ccc(C(=O)NCC(=O)OCc2ccccc2F)cc1,8.24%
5,C=CCNC(=O)c1sc(-c2ccccc2)nc1C,-4.4%
6,COCCn1c(SCC(=O)N2CCN(c3ccccc3)CC2)nc2c(c1=O)SC(C)C2 (configuration not stated),-6.25%
7,O=C(COC(=O)c1cccs1)NCC1CCCO1 (configuration not stated),-10.3%
8,COC(=O)Nc1ccc(S(=O)(=O)NCc2ccccn2)cc1,4.77%
9,Cc1ccc2c(c1)C1CN(C)CCC1N2C(=O)c1cccc(S(=O)(=O)N(C)C)c1 (configuration not stated),1.67%
10,COCCOc1ccc(C(F)(F)F)cc1Nc1nc2ccccc2o1,11.7%
11,COc1cc(/C=N/OCC(=O)Nc2cc(C)on2)ccc1OCc1ccccc1,6.49%
12,CC1CCCN(c2c([N+](=O)[O-])cc(C(=O)O)cc2[N+](=O)[O-])C1 (configuration not stated),-5.57%
13,O=[N+]([O-])c1ccc(N2CCCCC2)s1,48.3%
14,O=C(Cc1c[nH]c2ccccc12)NCc1ccc2c(c1)OCO2,8.71%
15,CCCOc1ccc2c3c(c(=O)oc2c1OCCC)CCCC3,30.6%
16,CCOc1c(OC)ccc2c3c(c(=O)oc12)CCCC3,12.9%
17,Cc1cc(CNC(=S)Nc2ccc(Br)cc2Cl)nn1C,9.6%
18,CCOc1ccc(-n2c(O)c(C=Nc3ccc(N4CCOCC4)cc3)c(=O)[nH]c2=O)cc1,-4.71%
19,COc1cc(CN=Cc2c(O)n(C(C)(C)C)c(=O)[nH]c2=O)cc(OC)c1,-1.21%
20,CCOc1ccccc1-n1c(O)c(C=Nc2ccc(N(CC)CC)cc2)c(=O)[nH]c1=O,-4.16%
21,CCN(CC)c1ccc(N=Cc2c(O)n(-c3ccc(OC)cc3)c(=O)[nH]c2=O)cc1,-3.8%
22,Cc1ccc(N=Cc2c(O)n(-c3ccc(C)cc3)c(=O)[nH]c2=O)cc1,-7.29%
23,COc1ccc(N=Cc2c(O)n(-c3cccc(C)n3)c(=O)c3ccccc23)cc1,16.8%
24,Cc1cccc(-n2c(O)c(C=Nc3ccc(O)cc3)c3ccccc3c2=O)n1,-0.55%
25,CCOc1ccc(N=Cc2c(O)n(Cc3ccccc3)c(=S)[nH]c2=O)cc1,72.9%

row,Structure (SMILES),inhibition
1,O=C(O)c1ccc(CSc2nc3ccc(N4C(=O)C5C6C=CC(C6)C5C4=O)cc3s2)cc1 (configuration not stated),-3.36%
2,CN=C1SC(CC(=O)Nc2ccccc2F)C(=O)N1C (configuration not stated),-3.74%
3,COc1cccc(NC(=S)NNC(=O)c2ccccc2OC(F)F)c1,-13.3%
4,COc1ccc(C)cc1N(C(=O)CNC(=O)c1ccco1)C(C(=O)NC1CCCC1)c1cccnc1 (configuration not stated),-8.51%
5,COc1cccc(-c2nn(-c3ccccc3)cc2CN(C)Cc2ccon2)c1,-3.56%
6,CN(C)S(=O)(=O)c1ccc2oc(SCC(N)=O)nc2c1,-16.7%
7,CC1=NN(C(=O)COc2ccccc2)C(O)(c2cccnc2)C1 (configuration not stated),-1.6%
8,COc1ccc(CCN(C)CC(O)c2ccccc2)cc1OC (configuration not stated),1.49%
9,CCOc1ccc(-n2c(O)c(C=Nc3ccc(N(CC)CC)cc3)c(=O)[nH]c2=O)cc1,-0.69%
10,CCOc1ccc(-n2c(O)c(C=Nc3ccc(NC(C)=O)cc3)c(=O)[nH]c2=O)cc1,4.04%
11,CC1CCCN(c2nc3c(c(=O)[nH]c(=O)n3C)n2CCSc2ncccn2)C1 (configuration not stated),2.85%
12,COC(=O)C1C2c3ccccc3OC1(C)N=c1s/c(=C/c3cn(C)nc3C)c(=O)n12 (configuration not stated),-3.65%
13,COC(=O)C1C2c3ccccc3OC1(C)N=c1s/c(=C/c3cnn(C)c3)c(=O)n12 (configuration not stated),58.3%
14,Cc1c(C)[n+](=O)c2c(n1[O-])C(Br)CCC2Br (configuration not stated),0.09%
15,NC(=O)Oc1cccc(OC(N)=O)c1,-7.05%
16,COC(=O)c1cccc(NC(N)=S)c1,2.04%
17,C#CCOc1ccc(Br)cc1/C=N/O,7.55%
18,O=C(NCc1cccs1)c1cc(-c2ccncc2)nc2ccc(Br)cc12,71.8%
19,Cc1cc(N)n2ncc(-c3cccc(Br)c3)c2n1,22.8%
20,O=C(O)CSC1c2ccccc2C(=O)N1c1ccccc1 (configuration not stated),-1.63%
21,CC(C)CNC(=O)Cn1c(=O)c2c(ncn2CC(C)C)n(Cc2ccccc2)c1=O,7.42%
22,Cc1ccc(NC(=S)NNC(=O)c2ccco2)cc1,7.01%
23,O=C(Nc1ncc(Cc2cccc([N+](=O)[O-])c2)s1)c1ccco1,1.37%
24,O=C(Nc1ncc(Cc2ccccc2Cl)s1)c1ccc(-c2cccc([N+](=O)[O-])c2)o1,-0.67%
25,COC(=O)c1ccc(OCC(O)CN2C(=O)NC(C)(C)C2=O)cc1 (configuration not stated),-2.31%

row,Structure (SMILES),inhibition
1,CN(C)C(CNC(=O)c1cc(S(=O)(=O)N(C)c2ccccc2)ccc1Cl)c1cccs1 (configuration not stated),-3.17%
2,Cc1occc1C(=O)N/N=C/C1=C(N2CCOCC2)C(=C\c2ccc(Cl)cc2)/CC1,-4.7%
3,O=C(NCc1cccnc1)c1ccc(COc2ccccc2Br)cc1,12%
4,O=C(NCCC(=O)N1CCOCCOCCOCCOCC1)OCc1ccccc1,-3.39%
5,CCOC(=O)N1CCN(C(=O)c2ccc3nc4ccc(Cl)cc4c(=O)n3c2)CC1,2.6%
6,NS(=O)(=O)c1ccc(CNC(=O)c2cc(-c3ccccn3)nc3ccc(Cl)cc23)cc1,8.36%
7,CCNC(=O)CN1C(=O)NC(Cc2ccccc2)(Cc2ccccc2)C1=O,-0.94%
8,COc1ccc(NC(=O)Nc2ccc(F)cc2F)cc1,10.7%
9,COc1ccc(CN2C(=O)CS/C2=N/N=C/c2ccccc2)cc1,-0.88%
10,CCNC(=S)N(Cc1c(C)noc1C)c1ccccc1,-11.8%
11,CCOc1cc(/C=N/NC(=O)CSc2nncn2C)ccc1OCc1cccc(C)c1,5.11%
12,COc1cccc(C2C3=C(N=c4s/c(=C\c5ccc(O)cc5)c(=O)n42)c2ccccc2CC3)c1OC (configuration not stated),6.52%
13,COc1ccc(/C=c2/sc3n(c2=O)C(c2ccccc2OC)C2=C(N=3)c3ccccc3CC2)cc1O (configuration not stated),16.2%
14,COc1cccc(C2C3=C(N=c4s/c(=C\c5ccccc5O)c(=O)n42)c2ccccc2CC3)c1OC (configuration not stated),5.15%
15,COc1ccccc1C1C2=C(N=c3s/c(=C/c4cccc(OCC(=O)O)c4)c(=O)n31)c1ccccc1CC2 (configuration not stated),-4.54%
16,CCOc1ccc(NC(=O)Nc2ccc(Br)cn2)cc1,0.855%
17,CCOC(=O)N1CCN(C(=O)c2ccccc2NC(=O)c2ccc(F)cc2)CC1,22.6%
18,COc1ccc(C2/C=C\CN(C(=O)Oc3ccccc3)CC(=O)N2Cc2ccc(F)cc2)cc1 (configuration not stated),0.77%
19,CC(NC(=O)Cn1c(NCCO)nc2ccccc21)C1CC2CCC1C2 (configuration not stated),-0.5%
20,O=C1C(NS(=O)(=O)c2cccs2)=C(N2CCN(c3ccccc3)CC2)C(=O)c2ccccc21,6.53%
21,O=C1C(NS(=O)(=O)c2cccs2)=C(N2CCN(c3cccc(Cl)c3)CC2)C(=O)c2ccccc21,72.6%
22,COc1ccccc1N1C(=O)C2CC=CC(C)C2C1=O (configuration not stated),-9.33%
